Experimental data reported in PubChem BioAssay (NCI).
About 83,000 compounds went through this panel and 20% of them were active in at least one assay; those are over-represented in the sample as a whole.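 Single-concentration screen, 48 h exposure, 96-well plates. Endpoint: percent growth. Below 10 = active.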 A number with no mark means an inactive call. Calls of active or inactive are those of the source.

tested on: SNB-19 CNS; experiment: NCI-60 one-dose screen, 48 h (100 = growth as untreated, 0 = no growth, -100 = all killed); settings: 10 µM unless noted
Method: Growth inhibition of the SNB-19 human tumor cell line is measured as a screen for anti-cancer activity. Cells are grown in 96 well plates and exposed to the test compound for 48 hours. Compounds are tested at a single concentration, which is 10^-5 M for most compounds. The reported endpoint is percent growth (GI% or GIPRCNT), where numbers from 0 - 100% represent growth inhibition, and numbers from -100% - 0 represent cell death. For example, a value of 40 represents 60% growth inhibition. A value of 0 means no net growth occurred over the course of the experiment. A value of -40 indicates 40% of cells at the beginning of the experiment died by the end of the experiment. A value of -100 means all cells are dead at the end of the experiment.
NCI-60 Human Tumor Cell Lines Screen was performed using the standard one-dose NCI protocol, which is described in more detail at https://dtp.cancer.gov/discovery_development/nci-60/default.htm.
Compounds with GIPRCNT values below 10 were considered active. Activity score was based on GIPRCNT using the following formula: […]
Score is 0 for GIPRCNT values of 100 or above, 50 for GIPRCNT values of 0, and 100 for GIPRCNT values of -100.

SMILES	growth
Cn1cc(-c2cc(N)n3nc(-c4cn(C)c5ncc(Br)cc45)cc3n2)c2cc(Br)cnc21	10%
O=c1oc2ccc(Br)cc2cc1C1=CSc2nc3sc4c(c3c(=O)n2N=C1)CCCC4	97%
COc1c(F)ccc(C(=O)Nc2ccc3nc(NC(=O)C4CCCN(S(=O)(=O)C5CC5)C4)sc3c2)c1F (stereo not given)	63.5%
COc1ccc(C(=O)/C=C/c2ccc(Oc3nc(Nc4ccc(F)cc4)nc(N(C)C)n3)c(OC)c2)cc1	63.4%
C#CCOc1ccc(/C=N/Nc2nc(-c3ccc(Cl)cc3)cs2)cc1OC	74.6%
CCCCn1c(O)c(N=Nc2nc(-c3cc4ccccc4oc3=O)cs2)c2cc(Br)ccc21	95.3%
C=C1CCC2C3(C)COC(c4ccc(F)cc4)OC3CCC2(C)C1C/C=C1/C(=O)OCC1O (stereo not given)	-55.8% (active)
Cc1cc2nc3c4ccccc4n(CCNCCN(C)C)c3nc2cc1C	35.3%
O=C(CSc1nc2ccccc2c(=O)[nH]1)NCCN1CCCCC1	94.6%
O=C1CC(Sc2n[nH]c(-c3ccncc3)n2)C(=O)N1c1ccc(Br)cc1 (stereo not given)	96.1%
COc1cc(OC)cc(-c2cc3ccc(N(C)C)cc3c(=O)[nH]2)c1	35.5%
CN1CCN(Cc2ccc(C(=O)Nc3cccc(C#Cc4cccc5[nH]nc(N)c45)c3)cc2C(F)(F)F)CC1	-89.7% (active)
O=C(c1ccccc1)C(c1c[nH]c2ccccc12)c1c[nH]c2ccccc12	91.7%
COc1ccc(C(=O)/C=C/c2cccc(Cl)c2)cc1S(N)(=O)=O	0.182% (active)
O=C(COc1ccc(NC(=O)Nc2ccc(Cl)c(Cl)c2)cc1)N=Nc1c(O)[nH]c2ccc(Br)cc12	-5.58% (active)
COc1ccc(C(=O)/C=C/c2ccc(OC)c(OCc3ccccc3)c2)cc1OC	17.3%
CCOC(=O)C(N=Nc1ccc(S(=O)(=O)N=C(N)N)cc1)C(C)=O (stereo not given)	101%
COc1cc(/C=C/C(=O)c2ccccc2)ccc1Oc1nc(Nc2ccc(F)cc2)nc(N(C)C)n1	3.33% (active)
CCOP(=O)(OCCCl)c1nc(-c2ccc(C)cc2)oc1NCc1ccccc1 (stereo not given)	65.8%
COc1ccc(/C=C/c2nc3ccccc3n3c(-c4ccc(Cl)cc4)nnc23)cc1	94.7%

SMILES	growth
Cc1ccc(NC(=O)CN2CCN(c3ncnc4c3cnn4-c3ccccc3)CC2)cc1	85.9%
COc1ccc(C(=O)/C=C/c2ccccc2Br)cc1S(N)(=O)=O	1.44% (active)
COc1cccc(/C=C/C(=O)c2ccc(OC)c(S(N)(=O)=O)c2)c1	27%
O=C1NC(=O)/C(=C/c2ccccc2OCc2cc3ccccc3nc2Cl)S1	39.2%
Cc1nc(Nc2ccccn2)sc1C(=O)CC(SCC(=O)Nc1ccc(Cl)cc1)c1ccccc1F (stereo not given)	11%
COc1cc(C2CC(c3cc(OC)c(OC)c(OC)c3)=NN2c2ccccc2)ccc1OCc1ccc(C)cc1 (stereo not given)	91.7%
COc1ccc2[nH]c(=O)c(CSc3nccc(-c4ccc(OC)c(OC)c4)n3)cc2c1	21.4%
Cc1ccc([C@H]2C(C(=O)c3ccc(Cl)cc3)C3(N[C@@H]2c2ccccc2)C(=O)Nc2ccccc23)cc1 (stereo not given in full)	41%
CN(C)CCCNC(=O)c1cc(NC(=O)c2cc(NC(=O)c3ccc(C#Cc4ccccc4)cc3)cn2C)cn1C	24.7%
O=C1/C(=C/C2=Cc3ccccc3OC2)SC(=S)N1c1ccccc1F	98.2%
Cn1nc(C(F)(F)F)cc1-c1cc(Cl)c(COc2ccc(Cl)cc2)c(-c2ccc(Cl)c(C(F)(F)F)c2)c1O	-11.5% (active)
COc1ccc(-c2nc3cc(C)ccc3n2CC(=O)N=Nc2c(O)[nH]c3ccc(Cl)cc23)cc1	31.4%
C#CCOc1cc(N(CC)CC)ccc1C(C(=O)NC(C)(C)C)N(C(=O)C1CCc2cc(F)ccc2O1)c1cc(C)cc(C)c1 (stereo not given)	38.3%
Cc1ncsc1-c1ccc(CNC(=O)[C@@H]2C[C@@H](O)CN2C(=O)[C@@H](NC(=O)C2(F)CC2)C(C)(C)C)c(OCCOCCOCCOCCOc2nc(Nc3cc(S(C)(=O)=O)ccc3N[C@@H](c3cccc4c3OC(F)(F)O4)c3ncccc3Cl)nc(N3CCNCC3)n2)c1	64.8%
COc1ccc2c(c1)c(-c1cc3nc(-c4cn(C)c5ncccc45)cc(N)n3n1)cn2C	22.3%
Cc1ccc2c(N)c(C(=O)Nc3ccc(OC(F)(F)F)cc3)sc2n1	79.5%
COc1cc2oc(-c3cccc(NC(=O)[C@H](CC(N)=O)NC(=O)OC(C)(C)C)c3)cc(=O)c2c(OC)c1OC	96%
O=C(/C=C/Nc1ccc2oc(=O)ccc2c1)c1cc2cc(Br)ccc2oc1=O	97.5%
Cc1cnc(C(=O)NNc2nc3cc(F)ccc3n3c(C(=O)N4CC5CC(C4)N5)ccc23)cn1	35.2%
CCCCSc1nc(Nc2ccc(S(N)(=O)=O)cc2)c(C#N)c(-c2cc(OC)c(OC)c(OC)c2)n1	54.5%
